Records with an inconclusive call do not appear. Activity calls are given as the source filed them. The call rests on the fitted dose curve; in most records, active means well fitted curve in the direction sought with a large enough effect; inconclusive means small, poorly fitted or top-dose-only effect, or another doubt; inactive means no such curve, though single readings can be large; an effect the other way counts as inactive or inconclusive.

Test [1] can be described thus: NS1 protein of Zika virus - qHTS assay to identify small molecule inhibitors in human HEK 293 cells (AID 1347053). Further: nearly all actives have a fitted effect of over 55% in size. In a few lines:
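Readout was TR-FRET using paired anti-NS1 antibodies after 24 h infection of HEK 293 cells with ZIKV MR766 (MOI = 0.5). Compound preceded virus by 1 h; reduced signal reflects lower NS1 expression.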

The nature of test [2]: qHTS of pediatric cancer cell lines to identify multiple opportunities for drug repurposing: Primary screen for TC32 cells (AID 1347089). Further: nearly all actives have a fitted effect of over 60% in size. The procedure, abridged:
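A viability screen of TC32 cells was run over 48 h, with primary MIPE doses spanning 0.78 nM–46 µM and NPC doses 0.59 nM–46 µM. ATP luminescence (CellTiter-Glo) served as the read-out.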

Test [3] in a line: qHTS of pediatric cancer cell lines to identify multiple opportunities for drug repurposing: Primary screen for DAOY cells (AID 1347090). Further: nearly all actives have a fitted effect of over 55% in size. In a few lines:
(§1)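 Viability measured as metabolically active cells via CellTiter-Glo luminescence following 48 hours of compound exposure, 11-point dilutions in confirmatory testing. 500-1,000 cells/well plated 5 hours before dosing; controls were DMSO and 2.3 µM bortezomib.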

Test [4] is described as follows: qHTS of pediatric cancer cell lines to identify multiple opportunities for drug repurposing: Primary screen for SJ-GBM2 cells (AID 1347091). In a few lines: as §1
A short description of test [5]: qHTS of pediatric cancer cell lines to identify multiple opportunities for drug repurposing: Primary screen for A673 cells (AID 1347092). Further: nearly all actives have a fitted effect of over 45% in size. The procedure, abridged: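 Titration-based qHTS on A673 cells: MIPE compounds spanned 11 points (0.78 nM to 46 µM final), NPC compounds 8 points (0.59 nM to 46 µM final). Viability after 48 h was measured by ATP luminescence.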

Test [6] is described as follows: qHTS of pediatric cancer cell lines to identify multiple opportunities for drug repurposing: Primary screen for SK-N-MC cells (AID 1347093). The procedure, abridged:
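Metabolically active cells were quantified by ATP-dependent luminescence (CellTiter-Glo, 15 min at room temperature) following 48 h treatment. Cells had been plated at 500-1,000 per well and settled for 5 h beforehand.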
Potency means the concentration at half of the fitted maximal effect.

With `CC(=Cc1ccccc1)C=C1SC(=S)N(CC(=O)O)C1=O`, the Potency entry in test [1], in test [2], in test [3], in test [4] and in test [5] was “inactive” throughout. Moreover, the Potency in test [6] was 13.2 µM (active).

In the case of `C[C@]12CC[C@@H]3c4ccc(O)cc4C[C@@H](CCCCCCCCCS(=O)CCCC(F)(F)C(F)(F)F)[C@H]3[C@H]1CC[C@H]2O` (stereo partly drawn), the Potency result in test [1], in test [2], in test [3] and in test [4] was “inactive” throughout.

As for `O=C(O)c1cc(O)c2c(c1)C(=O)c1cccc(O)c1C2=O`, the Potency entry in test [1], in test [2], in test [3], in test [4] and in test [5] was “inactive” throughout. In addition, the Potency in test [6] is 19.1 µM (active).

Consider `COc1ncc(-c2ccc3nccc(-c4ccnnc4)c3c2)cc1NS(=O)(=O)c1ccc(F)cc1F`, for which the Potency in test [1] is 0.0418 µM (active); in test [2], 0.0026 µM (active); in test [3], 4.69 µM (active); in test [4], 0.001 µM (active); in test [5], 0.0743 µM (active); in test [6], 0.001 µM (active).

Regarding `C[C@]12CC[C@@H]3c4ccc(O)cc4CC[C@H]3[C@H]1C[C@@H](O)[C@H]2O`, the Potency entry in test [1], in test [2], in test [3] and in test [4] was “inactive” in each case.

As for `CC#CCn1c(N2CCC[C@@H](N)C2)nc2c1c(=O)n(Cc1nc(C)c3ccccc3n1)c(=O)n2C`, the Potency result in test [1], in test [2], in test [3] and in test [4] was “inactive” each time. For the same compound, in test [5], the Potency is 23.5 µM (active).

Take `CCc1ccc(OCc2ccccc2C(=O)Nc2ccc3nc(C)cc(N)c3c2)cc1`: the Potency in test [1] is 2.96 µM (active); in test [2], 20.8 µM (active); in test [3], 11.8 µM (active); in test [4] it was 23.5 µM (active); in test [5] it was 2.96 µM (active); in test [6] it was 5.9 µM (active).

Take `O=C1c2ccccc2-[n+]2ccc3c([nH]c4ccccc43)c21`: the Potency in test [1] is 1.05 µM (active); in test [2], 4.66 µM (active); in test [3] it was 2.96 µM (active); in test [4] it was 0.833 µM (active); in test [5] it was 1.18 µM (active); in test [6] it was 1.32 µM (active).

Take `C[C@H]1[C@H](NC(=O)C(=NOC(C)(C)C(=O)O)c2csc(N)n2)C(=O)N1S(=O)(=O)O`: the Potency entry in test [1], in test [2], in test [3], in test [4], in test [5] and in test [6] was “inactive” in each case.

As for `CC(C)C(C)C=CC(C)C1CCC2C3=CC=C4CC(O)CCC4(C)C3CCC21C` (stereo not drawn), the Potency result in test [1], in test [2], in test [3], in test [4], in test [5] and in test [6] was “inactive” throughout.

Turning to `C=C1C(=O)OC2C=C(C)CCC=C(C)CCC12` (stereo not drawn), the Potency result in test [1] and in test [2] was “inactive” each time.

With `O=C(O)c1ccccc1C(=O)Nc1ccc(-c2ccccc2)cc1`, the Potency result in test [1], in test [2], in test [3], in test [4], in test [5] and in test [6] was “inactive” each time.

Regarding `O=C(O)c1cc(-c2ccccc2)nc2ccccc12`, the Potency entry in test [1], in test [2], in test [3], in test [4] and in test [5] was “inactive” in each case. Further, the Potency in test [6] was 49.1 µM (active).

`O=C(O)C(O)Cc1ccc(O)c(O)c1` (stereo not drawn): the Potency result in test [1], in test [2], in test [3] and in test [4] was “inactive” each time.

`CC=CCC=CCCC(=O)[C@H]1O[C@@H]1C(N)=O`: the Potency result in test [1], in test [2] and in test [3] was “inactive” in each case.

As to `Oc1ccc(C2CCN(c3ccnc4ccccc34)CC2)cc1O`, the Potency entry in test [1] and in test [2] was “inactive” throughout.

Regarding `C=C1C(=O)[C@@]23C(CC[C@@H]1[C@H]2O)[C@@]12CO[C@]3(O)[C@@H](O)[C@@H]1C(C)(C)CC[C@@H]2O` (stereo partly drawn), the Potency in test [1] was 9.35 µM (active); in test [2] it was 16.5 µM (active); in test [3] it was 2.35 µM (active); in test [4], 8.33 µM (active); in test [5], 3.72 µM (active); in test [6] it was 1.66 µM (active).

As for `O=c1ccn([C@@H]2O[C@H](CO)[C@H](O)[C@H]2O)c(=O)[nH]1`, the Potency entry in test [1], in test [2], in test [3], in test [4], in test [5] and in test [6] was “inactive” throughout.

With `N[C@H](CSC(c1ccccc1)(c1ccccc1)c1ccccc1)C(=O)O`, the Potency entry in test [1] and in test [2] was “inactive” in each case. The Potency is 18.7 µM (active) in test [3], 5.26 µM (active) in test [4], 9.35 µM (active) in test [5] and 14.8 µM (active) in test [6].

With `NS(=O)(=O)c1cccc2c1C(=O)c1cccc(O)c1C2=O`, the Potency in test [1] is 3.32 µM (active); in test [3], 0.935 µM (active); in test [4], 0.59 µM (active); in test [5], 0.372 µM (active); in test [6] it was 0.935 µM (active). In addition, the Potency entry in test [2] is “inactive”.

Consider `COc1ccc(-n2c(C)c([N+](=O)[O-])c3ccc(O)cc32)cc1`, for which the Potency entry in test [1], in test [2], in test [3] and in test [4] was “inactive” throughout. In addition, the Potency in test [5] was 7.43 µM (active); in test [6] it was 1.18 µM (active).

Consider `O=C(NC1CCOCC1)c1ccc(-c2cc(-c3cn[nH]c3-c3ccccn3)ccn2)cc1`, for which the Potency entry in test [1], in test [2], in test [3], in test [4], in test [5] and in test [6] was “inactive” each time.

Turning to `CC(=O)Nc1ccc([C@H](C)C(=O)Nc2ncc(C(C)C)s2)cc1`, the Potency is 3.72 µM (active) in test [1]; 16.5 µM (active) in test [2]; 1.48 µM (active) in test [3]; 0.743 µM (active) in test [4]; 0.743 µM (active) in test [5]; 0.332 µM (active) in test [6].

For the compound `O=C(O)Cc1cccc2ccccc12`, the Potency entry in test [1], in test [2], in test [3], in test [4], in test [5] and in test [6] was “inactive” in each case.

As to `O=c1cc(-c2ccccc2)oc2cc(O)c(O)c(O)c12`, the Potency result in test [1], in test [2], in test [3], in test [4], in test [5] and in test [6] was “inactive” in each case.

As for `COc1ccc2c(Oc3ccc(NC(=O)c4c(C)n(CC(C)(C)O)n(-c5ccccc5)c4=O)nc3)ccnc2c1`, the Potency entry in test [1], in test [2], in test [3] and in test [5] was “inactive” in each case. For the same compound, the Potency in test [4] is 0.469 µM (active); in test [6], 29.6 µM (active).

As to `O=C(N[C@@H](c1ccccc1)[C@@H]1CCCCN1)c1cccc(C(F)(F)F)c1Cl`, the Potency result in test [1], in test [2], in test [3] and in test [4] was “inactive” in each case. Also, in test [6], the Potency was 20.9 µM (active).

With `O=c1cc(N2CCOCC2)oc2c(-c3cccc4c3sc3ccccc34)cccc12`, the Potency in test [1] is 18.7 µM (active); in test [3], 18.7 µM (active); in test [4], 5.9 µM (active); in test [6], 5.26 µM (active). Also, the Potency entry in test [2] was “inactive”.

Regarding `NC1CCC(Nc2nc(Nc3ccc(C(=O)N4CCCCC4)cc3)c3ncn(-c4cccc(F)c4)c3n2)CC1` (stereo not drawn), the Potency entry in test [1], in test [2], in test [3], in test [4] and in test [6] was “inactive” throughout.

Consider `CNC(=O)c1ccc2cc(C3(O)CCn4cncc43)ccc2c1` (stereo not drawn), for which the Potency entry in test [1], in test [2], in test [3], in test [4] and in test [6] was “inactive” each time.

These data come from PubChem BioAssay (NCATS).
